RORgamma inh: qHTS for inhibitors of ROR gamma transcriptional activity | AID 2551, 2010 | Nuclear receptor ROR-gamma (Mus musculus), P51450 | 310,000 tested, 5.4% active | Potency, µM (series often up to 53.6 µM), inactives show top-dose activity change, negative = inhibition, hits mostly inhibitors | Drosophila S2 Gal4-RORgamma UAS-luciferase reporter, 20 h; note: potency is the fitted concentration of half-maximal effect; nearly all actives have a fitted effect of over 60% in size
Target sequence (P51450 whole entry, looked up, the tested form may be a part): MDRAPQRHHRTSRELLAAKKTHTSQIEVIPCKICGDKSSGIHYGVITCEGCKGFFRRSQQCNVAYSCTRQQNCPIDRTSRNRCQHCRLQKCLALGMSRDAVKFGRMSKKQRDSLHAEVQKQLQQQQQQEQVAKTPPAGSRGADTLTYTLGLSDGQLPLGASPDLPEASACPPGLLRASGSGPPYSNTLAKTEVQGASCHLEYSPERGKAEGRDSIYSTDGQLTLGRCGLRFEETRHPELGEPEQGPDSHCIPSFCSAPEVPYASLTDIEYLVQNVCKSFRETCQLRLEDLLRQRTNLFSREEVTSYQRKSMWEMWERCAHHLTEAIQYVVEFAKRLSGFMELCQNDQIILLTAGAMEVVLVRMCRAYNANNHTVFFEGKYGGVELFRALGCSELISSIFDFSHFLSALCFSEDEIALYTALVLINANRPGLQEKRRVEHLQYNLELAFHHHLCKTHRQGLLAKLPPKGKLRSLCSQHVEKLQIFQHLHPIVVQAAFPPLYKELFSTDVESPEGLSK
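Luciferase reporter read in Schneider cells carrying Gal4-RORγ (mouse) and UAS-Photinus luciferase; cells given compound 1 h before 700 uM copper sulfate induction, then incubated 20 h at ambient temperature.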
IL1B secr inh: qHTS for Inhibitors of Inflammasome Signaling: IL-1-beta AlphaLISA Primary Screen | THP-1 LPS/ATP IL-1B secretion, AlphaLISA, 16 h; stronger effect = lower value | activity change, % at 57.5 µM | 360,000 tested, 4.7% active | AID 743279, 2014; in the data active = activity change below about -50%; inconclusive = mostly about -30% to -49%
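THP-1 cells pretreated 1 hr with compounds (up to 57.5 uM final), then stimulated with LPS (250 ng/mL final) plus ATP (1.25 mM final); secreted IL-1B measured by AlphaLISA after 16 hr, decreased signal indicating inhibition.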
DT40 TDP1 no CPT: qHTS for Inhibitors of human tyrosyl-DNA phosphodiesterase 1 (TDP1): qHTS in cells in absence of CPT | 420,000 tested, 15% active | DT40 Tdp1-/- hTDP1 cells, no CPT, ATP luminescence, 48 h | Potency, µM (titrated, usually from 46.2 µM), for inactives: at the top dose activity change, negative = growth inhibition, actives largely listed as inhibitors; note: potency is the fitted concentration of half-maximal effect; nearly all actives have a fitted effect of over 55% in size
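A cellular qHTS used chicken DT40 cells lacking endogenous Tdp1 but carrying stably transfected human TDP1. Compounds were applied without camptothecin, and cell growth kinetics were judged by ATP-dependent luminescence after ≥48 hr.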
TDP1 cell CPT: qHTS for Inhibitors of human tyrosyl-DNA phosphodiesterase 1 (TDP1): qHTS in cells in presence of CPT; chicken DT40 Tdp1-/-;hTDP1 cells + 20 nM CPT, ATP luminescence, 48 h; Potency, µM (titrated, usually from 46.2 µM), for inactives: top-dose activity change, negative = growth inhibition, usual class: inhibitors; 420,000 tested, 12% active; AID 686979, 2013; note: potency is the fitted concentration of half-maximal effect; nearly all actives have a fitted effect of over 55% in size
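Chicken DT40 Tdp1-/- cells complemented with human TDP1, 400 cells/well, exposed to compounds plus 20 nM camptothecin for at least 48 h at 37 C; viability read as ATP content by CellTiter-Glo luminescence.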
VP16 counter: VP16 counterscreen qHTS for inhibitors of ROR gamma transcriptional activity | Drosophila S2 Gal4-VP16 UAS-luciferase, luminescence, 20 h | Potency, µM (series often up to 53.6 µM), for the others: top-dose activity, negative = inhibition, actives largely listed as inhibitors | 310,000 tested, 3.5% active;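 note: Gal4-VP16 expression switched on by copper sulfate through the metallothionein promoter; potency is the fitted concentration of half-maximal effect; nearly all actives have a fitted effect of over 50% in size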
LDHA block: qHTS assay for inhibitors of human lactate dehydrogenase. activity change, % (values are at about 110 or 230 µM). L-lactate dehydrogenase A chain (Homo sapiens), P00338. 480,000 tested, 0.15% active. purified LDHA, NADH/diaphorase-resazurin fluorescence; stronger effect = lower value; in the data active = activity change below about -30%; inconclusive = mostly about -25% to -30%;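 note: plate controls were DMSO wells for no effect and wells without enzyme for full effect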
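LDH5 2 nM; NADH 0.06 mM, pyruvate 0.2 mM; 200 mM Tris pH 7.4, EDTA, Tween-20; 5 min RT. Detection: diaphorase 0.133 mg/mL + resazurin 37 µM, fluorescence ex540/em590 at 0 and 20 min; normalized to enzyme-free and DMSO wells.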
Active calls of the source: *; ? = inconclusive; . = no result shown; [ ] = remark or other dose. Rows were chosen to be rich in hits. Some 18% of all compounds tested hit in one or more screens of this group. Unless noted, calls come from the whole dose curve; as a rule, active = well fitted curve in the direction sought with a large enough effect; inconclusive = small, poorly fitted or top-dose-only effect, or another doubt; inactive = no such curve, though single readings can be large; an effect the other way counts as inactive or inconclusive. Unless noted, % is set by controls: 0 for no effect and ±100 for the full control effect.

SMILES	RORgamma inh	IL1B secr inh	DT40 TDP1 no CPT	TDP1 cell CPT	VP16 counter	LDHA block
Cc1cc(C)n(-c2nc3ccccc3c(=O)n2OCC(=O)Nc2c(C)cccc2C)n1	11µM*	-1	18µM*	?	?	3
Cc1ccc(-c2nc(N)sc2CC(=O)OCC(=O)N(CCC#N)c2ccc(F)cc2)cc1	.	.	.	.	.	10
CCOC(=O)C1CCCN(C(=O)Cn2nc(C)n3nc(-c4ccccc4)cc3c2=O)C1 (configuration not stated)	13%	12	?	15µM*	-10%	-2
Cc1ccc2[nH]c(=O)c(CN(CC3CCCO3)C(=O)c3ccco3)cc2c1 (configuration not stated)	14%	.	.	.	17%	.
CC(=O)N(c1ccccc1)c1nc(/C=C/C(=O)O)cs1	?	1	-13%	-19%	18%	-9
Cc1nn(-c2ccccc2)c2c1N(CC(=O)N1CCN(c3ccc(Cl)cc3)CC1)C(=O)CS2	.	.	?	?	.	-13
Clc1cccc(OCCN2CCN(CCOc3cccc(Cl)c3)CC2)c1	30%	-85*	2.3µM*	2.9µM*	-23%	2
Cc1ccsc1C(=O)Nc1ccccc1SCc1ccccc1	.	.	.	.	.	9
CCOC(=O)c1ccc(CSC(=N)N)o1	1%	-12	?	29µM*	-4%	-5
Cc1cc(C)c(C(=O)OCC(=O)N2CCN(S(=O)(=O)c3ccc4ccccc4c3)CC2)c(C)c1	.	.	.	.	.	7
O=C(COc1coc(CN2CCCCC2)cc1=O)NCc1ccccc1	.	.	.	.	.	-17
Cc1ccccc1NC(=O)c1sc2nc3c(cc2c1N)CN(Cc1ccccc1)CC3	.	.	18µM*	?	.	2
O=C(c1ccc2c(=O)n(Cc3ccccc3)c(=S)[nH]c2c1)N1CCCC1	11µM*	36	?	-22%	?	-5
Clc1ccc2nc(-c3ccccc3)c(Cc3ccccc3)n2c1	.	61	18µM*	?	.	0
O=C1CC(c2cccc(Cl)c2)c2cc(Br)c3ccccc3c2N1 (configuration not stated)	.	.	.	.	.	-8
Cc1cc(C)c(C)c(/C=C(/C#N)C(N)=S)c1C	6.3µM*	6	-5%	3%	16µM*	-3
CN(C)C(CNC(=O)CCc1ncc(-c2ccc(F)cc2F)o1)c1ccco1 (configuration not stated)	.	.	.	.	.	-6
COc1ccc(N2CCCCS2(=O)=O)cc1S(=O)(=O)NCCc1ccccc1F	.	.	.	.	.	8
Cc1ccccc1-n1nnnc1C(C)(C)N1CCOCC1	.	.	.	.	.	-2
Cc1cc(C(F)(F)F)n(-c2nc(C(=O)NN)cs2)n1	-19%	-7	-9%	-10%	-6%	-1
Cc1nc2ccccc2c(=O)n1-c1ccc(NC(=O)c2ccc([N+](=O)[O-])cc2)cc1	.	.	?	?	.	-5
Cc1cc(O)c(C(=O)/C=C/c2ccccc2)cc1Cl	.	.	.	.	.	-7
COc1ccc(C(=O)c2ccccc2)cc1Br	18%	-53*	0%	-17%	4%	-2
c1ccc(-n2c(SCC3CCCCO3)nnc2-c2cccs2)cc1 (configuration not stated)	-4%	-11	?	18µM*	-12%	-14
COc1ccc(NC(=O)c2cc(-c3cc(C)cc(C)c3O)n[nH]2)cc1Cl	?	-79*	?	21µM*	?	0
SMILES	RORgamma inh	IL1B secr inh	DT40 TDP1 no CPT	TDP1 cell CPT	VP16 counter	LDHA block
Cc1ccc(C)c2c1cc(C)c1nnc(SCc3ccccn3)n12	?	0	11%	2%	5%	0
CO/N=C(\C(=O)O)c1cn2ccsc2n1	.	.	.	.	.	-4
COc1cccc2cc(C(=O)NC3CCN(Cc4ccc(Cl)cc4)CC3)c(=O)oc12	.	.	.	.	.	2
COc1ccc(C(=O)N2CCN(c3ccccc3OC)CC2)cc1	-1%	7	-1%	-1%	2%	-4
CCOC(=O)c1sc(CC(=O)Nc2ccc(C)cc2)nc1C	.	.	.	.	.	11
Cc1ccc(-c2nc3cc(C)c(Br)c(C)n3c2CC2CCCCC2)cc1	.	0	13µM*	?	.	-8
COC(=O)c1c(C)[nH]c(C(=O)OCC(=O)c2ccc(C)s2)c1C	.	-72*	?	?	.	0
Cc1noc(C)c1COC(=O)CCCc1nc2ccccc2s1	?	20	-5%	2%	7.9µM*	-1
COc1ccc(CNC(=O)C2CCN(c3cc(C(=O)Nc4cccc(OC)c4)ccn3)CC2)cc1	8%	-5	?	?	-9%	-2
CC(C)c1ccc(S(=O)(=O)N2CCN(C(=S)NCc3ccco3)CC2)cc1	-4%	0	?	15µM*	-13%	-3
COc1ccc(NC2=C(c3ccc(OC)cc3)C(=O)c3ccccc32)cc1	-34%	0	?	3.7µM*	?	-3
CN(C)CCNc1ccccc1	.	.	.	.	.	10
S=C1NC2(CCCCCC2)N=C1c1ccccc1	2µM*	16	?	-24%	?	-5
C=CCNC(=O)c1cc(-c2cccc(C)c2)nc2ccccc12	.	.	.	.	.	17
COc1ccccc1/C=C/c1nc(C#N)c(NCCc2ccccc2)o1	.	.	16µM*	?	.	-1
COc1ccc(CCNC/C=C/c2ccccc2)cc1	.	-68*	?	?	.	-1
CC(Oc1ccccc1Cl)C(=O)NCc1csc(-c2ccccc2)n1 (configuration not stated)	.	.	.	.	.	7
C#CCN1C(=O)S/C(=C/c2cc(C)n(CC)c2C)C1=O	12%	-6	21µM*	?	-6%	-2
O=C(O)c1ccc(/C=N/n2c(C3CCCCC3)n[nH]c2=S)cc1	-21%	26	5%	12%	0%	-1
O=C(CN1C(=O)CCc2cc(S(=O)(=O)N3CCCCC3)ccc21)NCc1ccc(Cl)cc1	.	.	15µM*	21µM*	.	-10

Screening data (PubChem)
